Drawing on PubChem BioAssay (EPA / NIEHS), this text covers outcome and AC50 for 15 compounds.

The nature of assay [1]: Tanguay_ZF_120hpf_MO24: Oregon State University Tanguay Lab 24 Hour Post-fertilization zebrafish Assay for Mortality (AID 2284389). The essentials:
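Embryo death at 24 hpf was recorded as present or absent in Tropical 5D zebrafish, dechorionated at 4 hpf and dosed statically from 6 hpf (28C, 0.64% DMSO); 5 uM trimethyltin chloride served as positive control.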

Assay [2] can be described thus: Tanguay_ZF_120hpf_DP24: Oregon State University Tanguay Lab 24 Hour Post-fertilization zebrafish Assay for Delayed Development (AID 2284390). A digest of the protocol: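 Scored at 24 hpf as a binary present/absent call of delayed development by brightfield, with dead embryos not assessed. Embryos (5D wild type, chorion removed with pronase at 4 hpf) dosed statically from 6 hpf at 28 C in 0.64% DMSO.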

A short description of assay [3]: Tanguay_ZF_120hpf_CRAN: Oregon State University Tanguay Lab 120 Hour Post-fertilization zebrafish Assay for Craniofacial Malformation (AID 2284397). A digest of the protocol: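 Scoring of craniofacial malformation as a binary endpoint was done at 120 hpf by brightfield microscopy and was not done in dead embryos. Exposure was static, starting at 6 hpf, in dechorionated wild-type embryos held singly at 28C with 0.64% DMSO final.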

The nature of assay [4]: Tanguay_ZF_120hpf_MORT: Oregon State University Tanguay Lab 120 Hour Post-fertilization zebrafish Assay for Mortality (AID 2284399). A digest of the protocol: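 Mortality, recorded present/absent via brightfield imaging at 24 and 120 hpf, in 5D zebrafish embryos exposed statically from 6 hpf after pronase chorion removal. Exposure at 28C, 0.64% DMSO vehicle, DMSO baseline.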

Assay [5] can be described thus: Tanguay_ZF_120hpf_EDEM: Oregon State University Tanguay Lab 120 Hour Post-fertilization zebrafish Assay for Edema Malformation (AID 2284400). The essentials:
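Edema recorded as a binary endpoint under brightfield at 120 hpf, excluding embryos that died. Exposure was static, sealed, 28C, from 6 hpf in dechorionated wild-type larvae, final DMSO 0.64%, DMSO as baseline.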

Assay [6] is described as follows: Tanguay_ZF_120hpf_BRN: Oregon State University Tanguay Lab 120 Hour Post-fertilization zebrafish Assay for Brain Region Malformation (AID 2284402). The essentials: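 Binary brightfield scoring of brain malformation at 120 hpf in 5D wild-type larvae, chorion removed with pronase at 4 hpf. Static exposure began at 6 hpf, 28C, sealed plates, DMSO 0.64% (vol/vol) as vehicle baseline.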

The nature of assay [7]: Tanguay_ZF_120hpf_TCHR: Oregon State University Tanguay Lab 120 Hour Post-fertilization zebrafish Assay for Touch Responsive (AID 2284403). A digest of the protocol: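 Binary touch-response calls are made at 120 hpf in 5D wild-type zebrafish larvae. These larvae were dechorionated with pronase and exposed singly from 6 hpf in sealed, dark plates at 28 °C with 0.64% DMSO final; dead embryos are excluded.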

The nature of assay [8]: CCTE_Padilla_ZF_Score.Craniofacial: CCTE's 144 Hour Post-fertilization zebrafish Assay Score for Craniofacial Malformation, Padilla Lab (AID 2284405). A digest of the protocol:
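Craniofacial defects were scored at 6 dpf by two blinded observers using stereomicroscopy. Exposure of wild-type embryos began at 6–8 hpf in sealed wells of 10% Hanks' solution at 26C, with chemical removed by rinsing at 5 dpf.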

A short description of assay [9]: CCTE_Padilla_ZF_Score.Spine: CCTE's 144 Hour Post-fertilization zebrafish Assay Score for Spine Malformation, Padilla Lab (AID 2284407). A digest of the protocol: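 Spine malformation scored at 6 dpf by two independent blinded observers under stereomicroscope, after static sealed exposure from 6–8 hpf at 26C in Hanks' solution with rinse on 5 dpf. Positive-direction fit against DMSO control.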

The nature of assay [10]: CCTE_Padilla_ZF_Score.Swim_bladder: CCTE's 144 Hour Post-fertilization zebrafish Assay Score for Swim Bladder Malformation, Padilla Lab (AID 2284408). A digest of the protocol: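 Swim bladder inflation scored at 6 dpf by two blinded observers under a stereo microscope. Exposure ran from 6–8 hpf in sealed wells of 10% Hanks' at 26C, with rinsing at 5 dpf; DMSO served as baseline.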

Assay [11] can be described thus: CCTE_Padilla_ZF_Score.Position: CCTE's 144 Hour Post-fertilization zebrafish Assay Score for Position, Padilla Lab (AID 2284409). The essentials:
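Wild-type zebrafish embryos (with chorions) exposed singly from 6–8 hpf in sealed wells of Hanks' solution at 26C, rinsed at 5 dpf. At 6 dpf, blinded assessors scored abnormal water-column position by brightfield stereomicroscopy, relative to DMSO.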

A short description of assay [12]: CCTE_Padilla_ZF_Score.Living: CCTE's 144 Hour Post-fertilization zebrafish Assay Score for Viability, Padilla Lab (AID 2284410).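 Note: larval death at 6 dpf judged by absent heartbeat or coagulation.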 The essentials: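 Mortality at 6 dpf, judged as absent heartbeat or coagulation by two blinded observers, after sealed static exposure beginning at 6–8 hpf at 26C. Larvae were rinsed free of chemical at 5 dpf, and activity was fitted relative to DMSO.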

Assay [13] in a line: CCTE_Padilla_ZF_Score.Edema: CCTE's 144 Hour Post-fertilization zebrafish Assay Score for Edema Malformation, Padilla Lab (AID 2284406). The essentials: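 Edema scored at 6 dpf by two blinded observers under a stereo microscope, in single outbred wild-type larvae exposed from 6-8 hpf in sealed wells (Hanks', 26C, 14:10 h light) and chemical-free after a 5 dpf rinse.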
Assay [14] is described as follows: CCTE_Padilla_ZF_Score.General: CCTE's 144 Hour Post-fertilization zebrafish Assay Score for General Malformation, Padilla Lab (AID 2284411). A digest of the protocol: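 Malformation, death and hatching were scored at 6 dpf by two blinded observers under a stereo microscope. Embryos were dosed singly from 6-8 hpf in sealed plates of 10% Hanks' at 26C and rinsed on 5 dpf; DMSO baseline.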

Assay [15] in a line: Tanguay_ZF_120hpf_ANY: Oregon State University Tanguay Lab 120 Hour Post-fertilization zebrafish Assay for Any Mortality and Malformation (AID 2284404). The essentials: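 Dechorionated Tropical 5D wild-type embryos, one per well from 6 hpf, static exposure in sealed, dark plates at 28C until 120 hpf, 0.64% DMSO final. Brightfield scoring of mortality and malformations as binary presence/absence, pooling 13 morphology endpoints.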

Molecules are shown by their SMILES. The source made the active and inactive calls. Rule for the calls: active = hit-call score of the fitted dose curve at least 0.9, where 1 is the maximum; inactive = score below 0.9.

Broadly, the AC50 is the midpoint of the concentration-response curve, whichever way the signal moves.

As for `CCCCCCCCC(F)(F)C(F)(F)C(F)(F)C(F)(F)C(F)(F)C(F)(F)F`, the result in [1], in [2], in assay [3], in assay [4], in assay [5] and in [6] was inactive. The compound was classed as inactive in assay [7], in assay [8], in assay [9], in assay [10], in assay [11] and in assay [12].

As to `O=C(O)C(F)(F)C(F)(F)C(F)(F)C(F)(F)C(F)(F)C(F)(F)C(F)(F)C(F)(F)C(F)(F)C(F)F`, the result in [1], in assay [2], in assay [3], in assay [5], in [6] and in assay [7] was inactive. The compound was classed as inactive in [8], in assay [9], in assay [10] and in [11]. Further, the AC50 in [4] was 37 µM (active); in assay [13], 14.9 µM (active); in assay [12], 17.5 µM (active).

Take `FC(F)(I)C(F)(F)C(F)(F)C(F)(F)I`: the AC50 in assay [8] is 76.2 µM (active); in assay [10], 27.5 µM (active); in assay [14] it was 24.3 µM (active). Besides, the compound was called inactive in [9], in assay [11] and in assay [12].

For `FC(F)(F)C(F)(F)C(F)(F)N(C(F)(F)C(F)(F)C(F)(F)F)C(F)(F)C(F)(F)C(F)(F)F`, the call in [1], in [2], in [3], in [4], in assay [5] and in assay [6] was inactive. For the same compound, the compound was classed as inactive in [7], in assay [8], in [9], in [10], in assay [11] and in [12].

As for `CCCCCCS`, the outcome in [14] was inactive.

Regarding `O=C(O)C(F)(OC(F)(F)C(F)(OC(F)(F)C(F)(OC(F)(F)C(F)(F)C(F)(F)F)C(F)(F)F)C(F)(F)F)C(F)(F)F` (stereo not drawn), the result in assay [1], in assay [2], in assay [3], in assay [4], in assay [5] and in assay [6] was inactive. The compound was called inactive in assay [7], in assay [8], in assay [9], in assay [10], in assay [11] and in [12].

Turning to `O=C(O)C(F)(F)C(F)(F)C(F)F`, the call in assay [1], in assay [2], in assay [3], in [4], in assay [5] and in assay [6] was inactive. The result in assay [7], in assay [8], in assay [9], in [10], in assay [11] and in [12] was inactive.

On to `C=CC(=O)OCC(F)(F)C(F)(F)C(F)(F)C(F)(F)C(F)(F)C(F)(F)C(F)(F)F`, for which the result in [1], in [2], in [3], in [4], in assay [5] and in [6] was inactive. The compound was classed as inactive in [7], in assay [15], in [8], in assay [9], in assay [10] and in [11]. For the same compound, the call in [12] was inactive.

Regarding `FC(F)(F)C(F)(F)C(F)(F)C(F)(F)C(F)(F)C(F)(F)C(F)(F)Br`, the outcome in assay [1], in assay [2], in [3], in assay [4], in [5] and in [6] was inactive. For the same compound, the result in assay [7], in assay [8], in assay [9], in [10], in [11] and in assay [12] was inactive.

For `FC(F)(F)C(F)(F)C(F)(F)C(F)(F)C(F)(F)C(F)(F)CCS`, the compound was classed as inactive in assay [8], in assay [13], in assay [9], in assay [10], in [11] and in assay [12]. Moreover, the outcome in [14] was inactive.

In the case of `O=C(O)C(F)(OC(F)(F)C(F)(OC(F)(F)C(F)(F)C(F)(F)F)C(F)(F)F)C(F)(F)F` (stereo not drawn), the call in assay [1], in [2], in [3], in [4], in [5] and in assay [6] was inactive. For the same compound, the outcome in assay [7], in [15], in assay [8], in assay [9], in [10] and in [11] was inactive. Besides, the outcome in assay [12] was inactive.

As for `O=S(=O)(OCCOC(F)(F)F)C(F)(F)F`, the call in [1], in [2], in assay [3], in assay [4], in assay [5] and in assay [6] was inactive. Moreover, the call in [7], in assay [8], in [9], in assay [10], in [11] and in assay [12] was inactive.

`O=C(O)C(F)(F)C(F)(F)C(F)(F)C(F)(F)C(F)(F)C(F)(F)C(F)(F)C(F)(F)C(F)(F)C(F)(F)C(F)(F)C(F)(F)F`: the compound was classed as inactive in assay [1], in assay [2], in assay [3], in assay [5], in assay [6] and in [7]. For the same compound, the call in assay [8], in assay [9], in assay [10], in [11], in assay [12] and in assay [14] was inactive. For the same compound, in assay [4], the AC50 is 7.47 µM (active).

Consider `FC(F)(F)C(F)(F)C(F)(F)C(F)(F)C(F)(F)C(F)(F)C(F)(F)I`, for which the outcome in [1], in assay [2], in assay [3], in assay [4], in assay [5] and in [6] was inactive. The compound was classed as inactive in [7], in assay [8], in assay [9], in assay [11] and in assay [12]. The AC50 in [10] is 63.8 µM (active); in [14] it was 11.8 µM (active).

With `C=C(C)C(=O)OCC(F)(F)C(F)(F)C(F)(F)C(F)(F)C(F)(F)C(F)(F)C(F)(F)F`, the compound was classed as inactive in assay [1], in assay [2], in assay [3], in assay [4], in [5] and in assay [6]. The compound was classed as inactive in assay [7], in [8], in assay [9], in [10], in [11] and in [12].
